Bioassay records (PubChem)
Most compounds without a hit are left out; they make up all but 2.8% or so of the library.
Smad3 FoxH1 inh: inhibitors of human Smad3 transcription factor binding; P84022; 88,000 compounds, 0.29% hits; inhibition, % at 25 µM; TR-FRET Smad3/Dy647-FoxH1 peptide binding, europium anti-His;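 active means compounds that reduce the energy-transfer binding signal between the protein and its labelled peptide by more than half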
Target sequence (P84022 whole entry, looked up): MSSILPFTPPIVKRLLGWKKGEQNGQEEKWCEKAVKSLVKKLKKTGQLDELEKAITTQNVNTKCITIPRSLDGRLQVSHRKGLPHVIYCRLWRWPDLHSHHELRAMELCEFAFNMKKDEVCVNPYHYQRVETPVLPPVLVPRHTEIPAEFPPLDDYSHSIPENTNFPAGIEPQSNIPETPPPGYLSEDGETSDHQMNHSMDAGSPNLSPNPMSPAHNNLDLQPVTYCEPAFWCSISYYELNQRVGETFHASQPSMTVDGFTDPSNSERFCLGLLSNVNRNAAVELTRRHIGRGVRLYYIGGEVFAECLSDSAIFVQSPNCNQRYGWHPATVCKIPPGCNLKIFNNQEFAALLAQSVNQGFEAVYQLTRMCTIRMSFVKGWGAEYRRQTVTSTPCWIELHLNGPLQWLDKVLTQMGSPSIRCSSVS
MRP resist rev: MRP-mediated drug resistance reversal. H69AR cells + 2 uM doxorubicin, CellTiter-Glo, 72 h. differential viability (reversal), % at 10 µM. 85,000 compounds, 0.04% hits. AID 602;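 active means viability drop by adding the cancer drug above about 55%, with treated viability meeting a 40% cutoff, limit read from the data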;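 further: larger differential means the compound sensitizes cells more to doxorubicin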
MRP-1 activ: activates MRP-1; H69AR cells + doxorubicin, viability rescue, CellTiter-Glo; 140,000 compounds, 0.61% hits; AID 799; viability increase, % at 10 µM;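 active means viability gain under doxorubicin at or above a set limit, the compound median plus 3 SD, cut at about 4.7% in these data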;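 further: MRP-1 overexpressing cells given doxorubicin 25 µM after compound pretreatment; 18-22 h compound pretreatment then 72 h with doxorubicin before readout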
ERa coact inh: blocks coactivator binding to human estrogen receptor alpha; P03372; TR-FRET ER-alpha LBD / SRC-1 peptide, estradiol-bound; inhibition, % at 25.6 µM; 86,000 compounds, 1.7% hits; in the data active means inhibition above about 50%
ERa SRC1 pot: enhances coactivator binding to human estrogen receptor alpha | 86,000 compounds, 1.3% hits | TR-FRET ERalpha-LBD/SRC-Cy5 coactivator binding, 2 h; 100 = basal binding, no effect | AID 639 | coactivator binding (% of control), % at 25.6 µM; in the data active means activity above about 200%;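 further: binding measured in presence of low estradiol as agonist stimulus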
ERb SRC1 inh: blocks coactivator binding to human estrogen receptor beta | 86,000 compounds, 1.3% hits | Q92731 | inhibition, % at 25.6 µM | TR-FRET ER-beta LBD / SRC1-Cy5 peptide binding; receptor agonist-loaded with 1 µM estradiol;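 active means compounds whose percent inhibition of the receptor-coactivator binding signal exceeds about 50% in the single-dose screen, limit read from the data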
Numbers stand for hits; i = inactive; nt = no result shown; [ ] = dose if it differs, or a comment.

SMILES	Smad3 FoxH1 inh	MRP resist rev	MRP-1 activ	ERa coact inh	ERa SRC1 pot	ERb SRC1 inh
COc1cc(C)c(Cl)c(C)c1S(=O)(=O)NCc1ccc2c(c1)OCO2	i	i	i	i	i	i
COC(=O)C1=C(C)N=C2SCCC(=O)N2C1c1ccc(C(=O)OC)cc1 (stereo not given)	i	i	i	i	i	i
Cc1ccc(S(=O)(=O)N=Nc2c(O)[nH]c3cc(O)c(C(=O)O)cc23)cc1	i	nt	nt	nt	nt	nt
CC1=NN(C(N)=S)C(=O)C1N=Nc1ccccc1C (stereo not given)	i	91	i	i	i	i
OC(CN1CCN(Cc2ccccc2)CC1)Cn1c2ccccc2c2ccccc21 (stereo not given)	nt	nt	i	nt	nt	nt
CCOC(=O)/C=C1\SCC(=O)N1CC(=O)c1ccc[nH]1	i	i	i	86.7[fluorescence artefact?]	i	64.4[fluorescence artefact?]
Cc1ccc(NC(=O)CSc2nc3ccccc3c3nc(CCc4c(C)n[nH]c4C)nn23)cc1F	i	i	i	54[fluorescence artefact?]	i	i
Nc1c(C(=O)NCc2ccco2)sc2nc3c(cc12)C(=O)CCC3	i	i	i	82.4[fluorescence artefact?]	i	85.1[fluorescence artefact?]
CCOC(=O)c1c(NC(=O)c2cccs2)sc2c1CCCC2	i	i	i	i	i	i
Cc1ccc(-c2nn3c(C)nnc3s2)cc1NC(=O)COc1ccc(Cl)cc1	i	i	i	i	325	i
c1ccc(CCCNc2nnnc3ccccc23)cc1	i	nt	nt	nt	nt	nt
c1ccc2sc(SCN(C3CCCCC3)C3CCCCC3)nc2c1	62	nt	nt	nt	nt	nt
Cn1nc(SCC(=O)O)sc1=S	i	i	i	70[fluorescence artefact?]	i	i
NS(=O)(=O)c1ccc(NCc2cnc3ccccc3c2)cc1	102	nt	nt	nt	nt	nt
CC(C)C(=O)c1cn(CC(=O)NCC2CCCO2)c2ccccc12 (stereo not given)	i	i	i	i	i	i
O=C(O)[C@@H]1[C@H](C(=O)Nc2ccccc2)[C@@H]2C=C[C@H]1O2	i	nt	nt	nt	nt	nt
Cc1ccc(C(=O)N/N=C/c2ccc([N+](=O)[O-])s2)cc1	i	i	i	67	i	i
Clc1ccc2c(N3CCC(CCC4CCN(c5ncnc6cc(Cl)ccc56)CC4)CC3)ncnc2c1	i	nt	nt	nt	nt	nt
O=C(NCc1ccco1)c1c2c(nc3ccccc13)CCC2	i	i	i	93.3[fluorescence artefact?]	i	92.0[fluorescence artefact?]
O=C1c2cccc(OCc3ccc(F)cc3)c2CCN1Cc1ccc(F)cc1	nt	nt	5.6	nt	nt	nt
COc1ccccc1-c1cc(C(=O)NC(C)c2ccccc2)no1 (stereo not given)	i	i	5.1	i	276[fluorescence artefact?]	i
Fc1cccc(-c2cc3nc(-c4ccccc4)cc(N4CCC5(CC4)OCCO5)n3n2)c1	i	i	6.1	i	i	i
Cc1csc(NC(=O)C2COc3ccccc3O2)n1 (stereo not given)	i	i	i	i	i	i
CC(=O)NC1=C(OS(=O)(=O)c2ccc(C)cc2)CN(C)C1=O	i	nt	nt	nt	nt	nt
O=C(NCCC1=CCCCC1)C(=O)c1c[nH]c2ccccc12	nt	nt	i	nt	nt	nt
SMILES	Smad3 FoxH1 inh	MRP resist rev	MRP-1 activ	ERa coact inh	ERa SRC1 pot	ERb SRC1 inh
CCOC(=O)c1ccc(NC(=O)CCOc2ccccc2)cc1	i	i	i	i	659[fluorescence artefact?]	i
Cc1ccc(-c2cc3nc(-c4ccccc4)cc(N4CCC5(CC4)OCCO5)n3n2)cc1	i	i	i	i	284[fluorescence artefact?]	i
O=C(O)CCC(O)=C1S(=O)(=O)OCCOS1(=O)=O	i	nt	nt	nt	nt	nt
Cc1c(NC(=O)CSc2nc3ccccc3s2)c(=O)n(-c2ccccc2)n1C	i	i	i	i	i	i
CCOC(=O)N1CCN(S(=O)(=O)c2ccc(F)c(C(=O)Nc3cccc(Cl)c3C)c2)CC1	nt	nt	i	nt	nt	nt
O=C(O)CCCNS(=O)(=O)c1ccc(Br)s1	nt	nt	i	nt	nt	nt
Cc1cccc(-n2nnc(C(=O)Nc3ccc(F)cc3)c2N)c1	i	i	i	63[fluorescence artefact?]	i	i
CC(=O)c1c(COC(=O)c2ccco2)nc2ccccc2[n+]1[O-]	i	i	nt	64	i	61
O=S(=O)(NCCc1csc(-c2cccnc2)n1)c1cccs1	nt	nt	i	nt	nt	nt
Cc1cc2cc(CNC(=O)c3cccs3)ccc2n1C	i	i	i	75[fluorescence artefact?]	i	i
CCN(CC(=O)NC1CCCC1)S(=O)(=O)c1ccc(C)cc1	i	i	i	94.9[fluorescence artefact?]	i	i
CC1(c2ccc(OCC#N)cc2)C=C(c2ccc(OCC#N)cc2)n2nc(C(F)(F)F)nc2N1 (stereo not given)	nt	nt	i	nt	nt	nt
COc1ccc(OC)c(C2C(C(=O)Nc3nc4ccccc4s3)=C(C)NC3=C2C(=O)CCC3)c1 (stereo not given)	nt	nt	i	nt	nt	nt
Cc1cc(NC(=O)CSc2nnc(COc3ccccc3)n2Cc2ccco2)no1	i	i	i	i	i	i
NS(=O)(=O)c1ccc(N=Nc2cc3ccccc3c(C(=O)O)c2O)cc1	i	nt	nt	nt	nt	nt
O=c1cc(CF)[nH]c(=S)[nH]1	i	nt	nt	nt	nt	nt
NCCNc1ncnc2ccc(Cl)cc12	i	nt	nt	nt	nt	nt
